Assay outcomes (PubChem BioAssay)
In the library only some 2.4% were active in any assay of this set; here they are far more common.
WRN helicase inh: WRN helicase (human) inhibition | WRN helicase unwinding, fluorescent forked duplex, kinetic | Potency, µM (series often up to 114 µM), usual class: inhibitors | Q14191 | hit rate 0.46% among 360,000; note: nearly all actives have a fitted effect of over 55% in size
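Kinetic fluorescence helicase assay: unwinding of a quenched forked DNA duplex (100 nM final) with 2 mM ATP final raises red fluorescence (525/598 nm). Compounds sat 15 min at room temperature with 20 nM WRN beforehand.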
FEN1 inhibitor: human FEN1 inhibition; hit rate 0.35% among 390,000; Recombinant FEN1 flap cleavage, fluorescence, 15 min; Potency, µM (titrated, usually from 114 µM), actives largely listed as inhibitors; note: nearly all actives have a fitted effect of over 65% in size
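FEN1 at 10 nM preincubated with compounds 15 min at room temperature, then flap DNA substrate added at 50 nM final. Signal read at 0 and 15 min; concentration-response fitted with four-parameter Hill equation.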
Pol kappa inh: inhibitors of human DNA polymerase kappa; Q9UBT6; Potency, µM (titrated, usually from 107 µM), actives largely listed as inhibitors; purified Pol kappa, fluorescent DNA synthesis assay, 10 min; hit rate 0.53% among 400,000
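10 nM Pol kappa was preincubated with compounds for 15 min at room temperature. Reaction started with 50 nM (final) substrate. Fluorescence read kinetically at 0 and 10 min.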
POLH inh: DNA polymerase eta (human) inhibition. Q9Y253. recombinant Pol eta, fluorescent DNA replication assay. Potency, µM (highest dose often 114 µM), usual class: inhibitors. hit rate 1.2% among 390,000. AID 588591
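Fluorescent replication assay: 50 nM final substrate added after a 15 min room-temperature compound preincubation with 10 nM enzyme. Signal taken at 0 min and again at 10 min.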
Pol beta inh-1: inhibitors of human DNA polymerase beta; P06746; hit rate 1.3% among 340,000; AID 485314; Pol beta primer extension/strand displacement, fluorescence kinetic; Potency, µM (titrated, usually from 114 µM), actives largely listed as inhibitors
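Preincubation: enzyme (10 nM) with compound, 15 min, RT. Reaction: substrate added to 50 nM final. Reads: 0 and 10 min. Analysis: normalized, Hill fit.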
POLI inh: inhibitors of human DNA polymerase iota; Pol iota fluorescent replication assay, 10 min; Q9UNA4; hit rate 1% among 390,000; AID 588590; Potency, µM (series often up to 115 µM), usual class: inhibitors
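Fluorescent replication assay read twice, at 0 min and 10 min after adding 50 nM (final) substrate. Enzyme (10 nM) and compounds were first incubated 15 min at room temperature; enzyme-free buffer wells were negative controls.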
Pol beta inh-2: Human Pol beta inhibitor hit validation. shares compounds with Pol beta inh-1. Potency, µM, most hits filed as inhibitors. AID 540280. hit rate 87% among 250. Pol beta primer extension/strand displacement, fluorescence kinetic; calls by dose curve
Klenow inh: Klenow polymerase inhibition, pol beta selectivity check. activity change, negative = inhibition, % at 57.1 µM. 250 tested, under 10 active. Klenow exo- polymerase counter-screen, fluorescent DNA substrate. shares compounds with Pol beta inh-1
HIV RT counter: counter-screen for DNA polymerase beta inhibitors: HIV-1 RT inhibition; shares compounds with Pol beta inh-1; HIV-1 RT polymerase activity, counter-screen; activity % (negative = inhibition, positive = activation), % at 57.1 µM; 250 tested, under 10 active; AID 540301
POLB inh gel: DNA polymerase beta inhibition, radiolabeled validation; shares compounds with Pol beta inh-1; inhibition, % at 10 µM; radiolabeled primer extension gel assay, phosphorimager; AID 540325; hit rate 91% among 110;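 active = inhibition at 10 µM of 30% or more; inconclusive = no clear call, values can overlap the other calls; inactive = inhibition at 10 µM under 30%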
Large screens that a line does not name were inactive (follow-up assays come after a bar, where shown). Unless noted, calls come from the whole dose curve; as a rule, active = well fitted curve in the direction sought with a large enough effect; inconclusive = small, poorly fitted or top-dose-only effect, or another doubt; inactive = no such curve, though single readings can be large; an effect the other way counts as inactive or inconclusive.

O=c1cc(-c2ccccc2O)oc2c1ccc1ccccc12	none (no result: WRN helicase inh, FEN1 inhibitor, POLH inh, Pol beta inh-1, POLI inh)
COc1ccc(C2NC(c3ccc4c(c3)OCO4)=CC(c3ccccc3O)N2)cc1OC (stereo unspecified)	none (no result: WRN helicase inh, POLH inh, Pol beta inh-1)
Cc1cc(C)nc(SCC(=O)c2ccc(O)c(O)c2)n1	Pol kappa inh inconclusive, POLH inh 16µM, Pol beta inh-1 4.5µM, POLI inh inconclusive | Pol beta inh-2 32 | Klenow inh inactive | HIV RT counter inactive | POLB inh gel 42
CC(C)CN(C)c1ccc(/C=C2\C=Cc3ccccc32)cc1	none (no result: WRN helicase inh, POLH inh, Pol beta inh-1)
Cc1cccc(CNc2nc(-c3ccccc3CN(C)C)nc3ccccc23)c1	none (no result: WRN helicase inh, FEN1 inhibitor, POLH inh, Pol beta inh-1, POLI inh)
Cc1ccc(S(=O)(=O)C2CCN(c3nc(-c4cccs4)nc4ccccc34)CC2)cc1	none (no result: WRN helicase inh, POLH inh, Pol beta inh-1)
Cn1c(NCCCCO)nc2c1c(=O)n(Cc1ccc(Cl)cc1)c(=O)n2C	none (no result: WRN helicase inh)
Cc1cc2[nH]c(=O)c(=O)[nH]c2cc1S(=O)(=O)N1CCN(c2cccc(C)c2C)CC1	WRN helicase inh inconclusive, Pol kappa inh inconclusive, POLH inh inconclusive, Pol beta inh-1 11.2µM, POLI inh inconclusive | Pol beta inh-2 28.2 | Klenow inh inactive | HIV RT counter inactive | POLB inh gel 73.2
N#C/C(=C\c1ccc(OC(=O)c2ccc(Br)s2)cc1)c1nc2ccccc2[nH]1	POLH inh 5.6µM, Pol beta inh-1 2µM | Pol beta inh-2 8.9 | Klenow inh inactive | HIV RT counter inactive
CCC1CCc2c(sc(NC(=O)C3c4ccccc4Oc4ccccc43)c2C(=O)OC)C1 (stereo unspecified)	none (no result: WRN helicase inh)
CCc1cccc(NC(=O)C(CC)n2nc(C)c3sc4ccccc4c3c2=O)c1 (stereo unspecified)	none (no result: WRN helicase inh)
CC1CCN(S(=O)(=O)c2ccc(NC(=O)Cn3nnc(-c4ccccc4F)n3)cc2)CC1	Pol kappa inh inconclusive, POLH inh inconclusive, Pol beta inh-1 16µM, POLI inh 50µM | Pol beta inh-2 35 | Klenow inh inactive | HIV RT counter inactive
O=C(O)c1ccc(-c2ccc(-c3ccccc3)cc2)s1	Pol beta inh-1 15.8µM (no result: WRN helicase inh, FEN1 inhibitor, Pol kappa inh, POLH inh, POLI inh) | Pol beta inh-2 20 | Klenow inh inactive | HIV RT counter inactive
COc1ccc(NC(=O)c2ccc(NCCN3C(=O)CCC3=O)c([N+](=O)[O-])c2)cc1	Pol kappa inh inconclusive, POLH inh inconclusive, Pol beta inh-1 13µM | Pol beta inh-2 inconclusive | Klenow inh inactive | HIV RT counter inactive | POLB inh gel inconclusive
Cc1cc(=O)[nH]c(SCC(=O)c2ccc(O)c(O)c2)n1	Pol kappa inh inconclusive, POLH inh 18µM, Pol beta inh-1 11µM, POLI inh 50µM | Pol beta inh-2 28 | Klenow inh inactive | HIV RT counter inconclusive | POLB inh gel inactive
NC(=O)c1c(NC(=O)CSc2nnc(-c3ccco3)n2-c2ccccc2)sc2c1CCC2	FEN1 inhibitor inconclusive, Pol kappa inh inconclusive, POLH inh 10µM, Pol beta inh-1 4.5µM, POLI inh inconclusive | Pol beta inh-2 13 | Klenow inh inactive | HIV RT counter inactive
Nc1ccccc1C(=O)C[C@@H](N)C(=O)O	none (no result: WRN helicase inh, FEN1 inhibitor, POLH inh, Pol beta inh-1, POLI inh)
N#C/C(=C\c1ccc(Cl)cc1)c1nc2ccccc2[nH]1	none (no result: WRN helicase inh)
Cn1c(SCC(=O)Nc2ccc3nc(SCC(=O)N4CCCC4)sc3c2)nnc1-c1ccc(N)cc1	WRN helicase inh inconclusive, Pol kappa inh 50.1µM, POLH inh inconclusive, Pol beta inh-1 7.94µM, POLI inh 5.62µM | Pol beta inh-2 7.08 | Klenow inh inactive | HIV RT counter inactive
